# Assay results: the antibiotic and cytotoxicity screens of Wong et al. (2023)
# Screen size: about 39,000 compounds; about 3,300 (8.5%) were called active. Only a selection was taken, and actives are over-represented in it overall.
# Tested on: HepG2
# Test: cytotoxicity call (relative viability < 0.9)
# Conditions: 10 µM
row,SMILES,cytotoxicity call
1,C[C@@H]1CN([C@H](C)CO)C(=O)Cc2cc(NC(=O)c3ccncc3)ccc2O[C@@H]1CN(C)Cc1ccc2c(c1)OCO2,inactive
2,COc1ccc([Si](C)(C)[C@H]2[C@H](CCO)O[C@@]3(C(=O)N(Cc4ccccc4)c4ccc(N5C(=O)c6ccccc6Oc6ccccc65)cc43)[C@@H]2C)cc1,active
3,Cc1ccc(S(=O)(=O)N(C)C[C@@H]2Oc3ccc(NS(C)(=O)=O)cc3C(=O)N([C@H](C)CO)C[C@@H]2C)cc1,inactive
4,COc1cccc(S(=O)(=O)N(C)C[C@@H]2Oc3cc(C4=CCCC4)ccc3S(=O)(=O)N([C@@H](C)CO)C[C@H]2C)c1,inactive
5,C[C@@H]1CN([C@H](C)CO)C(=O)c2cc(NS(=O)(=O)c3cn(C)cn3)ccc2O[C@@H](C)CCCCO[C@@H]1CN(C)S(=O)(=O)c1ccc(F)cc1,inactive
6,C[C@@H]1CN([C@H](C)CO)C(=O)c2cc(NS(=O)(=O)c3ccc(Cl)cc3)ccc2O[C@@H](C)CCCCO[C@@H]1CN(C)Cc1ccc(Cl)c(Cl)c1,active
7,Nc1cccc(-n2cc(CCC(=O)NO)nn2)c1,inactive
8,COc1ccc(CN(C)C[C@H]2OCCCC[C@H](C)Oc3ccc(NC(=O)Nc4ccc(F)cc4)cc3C(=O)N([C@@H](C)CO)C[C@@H]2C)cc1,inactive
9,Cc1ccc(-c2ccc3c(c2)O[C@@H](CN(C)C(=O)CN(C)C)[C@@H](C)CN([C@H](C)CO)S3(=O)=O)cc1,inactive
10,Cc1noc(C)c1NC(=O)N(C)C[C@H]1OCCCC[C@@H](C)Oc2ccc(NC(=O)Nc3ccc(C(F)(F)F)cc3)cc2C(=O)N([C@@H](C)CO)C[C@H]1C,inactive
11,C[C@@H]1CN([C@H](C)CO)C(=O)c2cc(-c3cccc(C(=O)N(C)C)c3)cnc2O[C@H]1CN(C)S(=O)(=O)c1ccc(F)cc1,inactive
12,CCCN(C)C[C@H]1OCCCC[C@H](C)Oc2ccc(NC(=O)Nc3ccc(F)cc3)cc2C(=O)N([C@@H](C)CO)C[C@H]1C,inactive
13,CCS(=O)(=O)N1C[C@]2(CCN(CC2)S(=O)(=O)c2cn(cn2)C)c2c([nH]c3cc(ccc23)OC)[C@@H]1CO,inactive
14,CCCCc1oc2ccc(NS(C)(=O)=O)cc2c1C(=O)c1ccc(OCCCN(CCCC)CCCC)cc1.Cl,active
15,Cc1ccc(S(=O)(=O)N(C)C[C@H]2OCCCC[C@H](C)Oc3ccc(NC(=O)Nc4ccccc4)cc3C(=O)N([C@@H](C)CO)C[C@@H]2C)cc1,inactive
16,C[C@@H]1CN([C@@H](C)CO)C(=O)c2cc(C#C[C@@H](C)O)cnc2O[C@@H]1CN(C)C(=O)CN1CCOCC1,inactive
17,COc1cccc(NC(=O)N(C)C[C@H]2Oc3ncc(Br)cc3C(=O)N([C@H](C)CO)C[C@H]2C)c1,inactive
18,COc1cc(CO)cc(I)c1O[C@H]1C=C(C(=O)NCCO)C[C@@H](NC2CCCCCC2)[C@@H]1O,active
19,O=C(C[C@@H]1CC[C@H]2[C@@H](COC[C@H](O)CN2C(=O)Nc2ccc(F)cc2)O1)NCCCN1CCOCC1,inactive

row,SMILES,cytotoxicity call
1,COc1ccc(S(=O)(=O)N(C)C[C@@H]2Oc3c(NC(=O)Nc4cccc5ccccc45)cccc3C(=O)N(C(C)C)C[C@H]2C)cc1,inactive
2,COc1ccc(C(=O)c2ccccc2)c(O)c1,inactive
3,Cc1ccc(S(=O)(=O)N(C)C[C@H]2Oc3c(NC(=O)C4CCOCC4)cccc3C(=O)N([C@@H](C)CO)C[C@H]2C)cc1,inactive
4,O=C(O)C[C@H]1CC[C@@H]2[C@H](COC[C@@H](O)CN2S(=O)(=O)c2ccc(F)cc2)O1,inactive
5,C[C@H](CO)N1C[C@H](C)[C@@H](CN(C)Cc2ccc(Oc3ccccc3)cc2)Oc2ccc(NC(=O)Nc3ccccc3)cc2C1=O,active
6,C[C@@H]1CCCCO[C@H](CN(C)C(=O)CCCN(C)C)[C@H](C)CN([C@@H](C)CO)C(=O)c2cc(NC(=O)Nc3ccc(F)cc3)ccc2O1,inactive
7,C[C@@H]1CN([C@H](C)CO)C(=O)Cc2cc(NS(=O)(=O)c3ccc(F)cc3)ccc2O[C@H]1CN(C)Cc1ccc(Cl)c(Cl)c1,active
8,C[C@H]1Cc2cc(S(=O)(=O)N(C)CC(=O)N3CCOCC3)ccc2N1C(=O)C1CC1,inactive
9,C[C@H](CO)N1C[C@H](C)[C@@H](CN(C)Cc2ccc(C(F)(F)F)cc2)Oc2c(NS(=O)(=O)c3ccc(Cl)cc3)cccc2C1=O,inactive
10,C[C@@H]1CN([C@@H](C)CO)C(=O)Cc2cc(NC(=O)C3CCCCC3)ccc2O[C@H]1CN(C)Cc1ccc(Oc2ccccc2)cc1,inactive
11,C[C@@H]1CCCCO[C@H](CN(C)Cc2ccccc2)[C@H](C)CN([C@@H](C)CO)C(=O)c2cc(NC(=O)c3ccncc3)ccc2O1,inactive
12,C[C@@H]1CCCCO[C@H](CN(C)CC2CCCCC2)[C@@H](C)CN([C@H](C)CO)C(=O)c2cc(NC(=O)Nc3ccc(F)cc3)ccc2O1,inactive
13,C[C@H](NC(=O)C[C@H]1CC[C@@H](NC(=O)CN2CCOCC2)[C@@H](CO)O1)c1ccccc1,inactive
14,Cc1cc(=O)oc2c(O)c(O)ccc12,active
15,Cc1ccc(S(=O)(=O)N[C@@H]2CC[C@H](CCNC(=O)CN3CCOCC3)O[C@H]2CO)cc1,inactive
16,C[C@@H]1CN([C@H](C)CO)C(=O)c2cccc(NC(=O)Nc3ccccc3)c2O[C@H]1CN(C)Cc1ccc(C(F)(F)F)cc1,active
17,C[C@@H]1CN([C@H](C)CO)C(=O)Cc2cc(NC(=O)Nc3ccc(C(F)(F)F)cc3)ccc2O[C@H]1CN(C)Cc1ccc(Oc2ccccc2)cc1,inactive
18,COc1ccc(CN(C)C[C@@H]2OCCCC[C@H](C)Oc3ccc(NS(=O)(=O)c4ccc(Cl)cc4)cc3C(=O)N([C@@H](C)CO)C[C@H]2C)cc1,active
19,Cc1noc(C)c1S(=O)(=O)Nc1ccc2c(c1)C(=O)N([C@H](C)CO)C[C@H](C)[C@@H](CN(C)Cc1ccc3c(c1)OCO3)O2,inactive
